The values below are quoted from earlier work in PubChem BioAssay AID977611.

For orientation: Kd means the constant that tells how readily two partners part at equilibrium.

A short description of this data set: PubChem AID 977611. The conditions noted are these: PDB protein-ligand complexes, literature Kd.

Counter-ions that a name gives are not always drawn. In all, about 3,900 compounds went through this assay and about 3,900 (100%) were called active. No cut-off is given here; in the data, nearly all actives have Kd up to about 4200 µM. So high a share suggests a set chosen from earlier hits. The list shows a part of the results. Bridge positions count the residues as written; N and C are the ends. Where a SMILES comes first, the peptide text is derived from it. Non-standard residues stand in square brackets, D forms with d. Residues, ends and D or L forms follow the SMILES beside them. Peptide text beside a SMILES is read from it. [ ]: non-standard residue; d: D form. * marks the point of attachment. Orn(CH(NH2)2) = NC(N)NCCC[C@H](N)C(=O)O; Tfa = O=C(C(F)(F)F)*

Take `CC[C@H](C)[C@H](NC(=O)[C@H](CC(N)=O)NC(=O)[C@@H](N)Cc1ccccc1)C(=O)N[C@H](C(=O)NCC(=O)N[C@H](C(=O)N[C@H](C(=O)N[C@@H](Cc1ccc(O)cc1)C(=O)N1CCC[C@H]1C(=O)N[C@H](C(=O)N[C@@H](CC(N)=O)C(=O)O)[C@@H](C)CC)[C@@H](C)O)[C@@H](C)O)C(C)C` (H-FNIVGTTYPIN-OH): for the setting “protein: Gephyrin GephE, PDB entry 4tk1”, the Kd was 190 µM (active).
In the case of `CC[C@H](C)[C@H](NC(=O)[C@H](CO)NC(=O)[C@@H](N)Cc1ccccc1)C(=O)N[C@H](C(=O)NCC(=O)N[C@H](C(=O)N[C@@H](CC(C)C)C(=O)N[C@@H](Cc1ccc(O)cc1)C(=O)N1CCC[C@H]1C(=O)O)[C@@H](C)O)C(C)C` (H-FSIVGTLYP-OH), the equilibrium dissociation constant (Kd) (protein: Gephyrin GephE, PDB entry 4tk3) was 8 µM (active) and the dissociation constant (Kd) (protein: Gephyrin GephE, PDB entry 4tk4) was 8 µM (active).
With `NC(N)=NCCC[C@@H](C(=O)O)N1[C@H](O)CC[C@@H]1C(=O)O`, for the setting “protein: Nopaline-binding periplasmic protein NocT WT, PDB entry 4pow”, the dissociation constant (Kd) is 0.5 µM (active).
On to `NC(N)=NCCC[C@@H](C(=O)O)N1[C@@H](C(=O)O)CC[C@@H]1O`, for which the Kd (protein: Nopaline-binding periplasmic protein NocT-M117N, PDB entry 4pp0) is 39.9 µM (active).
For the compound `C[N+](C)(C)CCO[P+](O)(O)O`, under “protein: Ficolin-2, PDB entry 4nyt”, the Kd was 4100 µM (active).
With `CC(O)C1C(=O)[C@H]2[C@@H]3c4c[nH]c5cccc(c45)C[C@@H]3C(C)(C)N2C1=O` (some centres not stated), under “protein: Sarcoplasmic/endoplasmic reticulum calcium ATPase 1, PDB entry 2EAS”, the Kd is 0.007 µM (active).
For `CC(=O)N[C@H]1[C@H](O[C@H]2[C@H](O)[C@@H](O)CN[C@@H]2CO)O[C@H](CO)[C@@H](O[C@@H]2O[C@H](CO)[C@@H](O[C@@H]3O[C@H](CO)[C@@H](O)[C@H](O)[C@H]3NC(C)=O)[C@H](O)[C@H]2NC(C)=O)[C@@H]1O`, where the note is “protein: Lysozyme C, PDB entry 4hp0”, the Kd is 0.76 µM (active).
Regarding `CC(=O)N[C@H]1[C@H](O[C@H]2[C@H](O)[C@@H](O)CN[C@@H]2CO)O[C@H](CO)[C@@H](O[C@@H]2O[C@H](CO)[C@@H](O)[C@H](O)[C@H]2NC(C)=O)[C@@H]1O`, the Kd (protein: Lysozyme C, PDB entry 4hpi) is 14.2 µM (active).
In the case of `CO[C@H]1O[C@H](CO)[C@@H](O)[C@H](O)[C@@H]1S[C@H]1O[C@H](CO)[C@@H](O)[C@H](O)[C@@H]1O`, under “protein: MANNOSYL-OLIGOSACCHARIDE 1,2-ALPHA-MANNOSIDASE, PDB entry 4ayp”, the dissociation constant Kd is 0.755 µM (active).
Take `OC[C@H]1O[C@@H](O)[C@H](O)[C@@H](O)[C@@H]1S[C@@H]1O[C@@H](CO[P+](O)(O)O)[C@@H](O)[C@H](O)[C@H]1O`: the Kd (protein: 6-phospho-beta-glucosidase, PDB entry 4ipn) was 409 µM (active).
Turning to `O[C@@H]1[C@H](O)[C@@H](CO[P+](O)(O)O)O[C@@H]1O`, the Kd (protein: Transcriptional regulator LsrR, PDB entry 4l5j) is 1000 µM (active) and the Kd (protein: Transcriptional regulator LsrR, PDB entry 4l51) was 995 µM (active).
Take `O=C1OC[C@@H](O[C@@H]2OC[C@@H](O[C@@H]3OC[C@@H](O)[C@H](O)[C@H]3O)[C@H](O)[C@H]2O)[C@H](O)[C@H]1O`: the Kd (protein: Selenomethionine XBP1, PDB entry 4g68) is 0.012 µM (active).
Consider `CC(C)[C@@H]1NC(=O)[C@H](Cc2c[nH]cn2)NC(=O)[C@H](Cc2ccc(O)cc2)NC(=O)[C@H]([C@@H](C)O)NC(=O)[C@H](Cc2c[nH]cn2)NC(=O)[C@H](Cc2ccc(O)cc2)NC(=O)CSC[C@@H](C(N)=O)NC(=O)[C@H](Cc2ccc(O)cc2)NC(=O)[C@H](Cc2ccc(O)cc2)NC(=O)[C@H](CC(N)=O)NC(=O)[C@H]([C@@H](C)O)NC(=O)[C@H](CCCN=C(N)N)NC(=O)[C@H](CCCN=C(N)N)NC(=O)[C@H](CCCCNC(=O)C(F)(F)F)NC1=O` ({CH2CO}-YHTYHVK(Tfa)RRTNYYC-NH2; thioether N-14), for which, for the setting “protein: NAD-dependent protein deacetylase sirtuin-2, SIRT2, PDB entry 4l3o”, the Kd is 1 µM (active).
As for `Cc1noc(C)c1-c1ccc(-c2[nH]c3cncc[n+]3c2NC(C)(C)C)cc1`, the Kd (protein: Bromodomain-containing protein 4 BRD4, PDB entry 4wiv) was 0.55 µM (active).
In the case of `CC(=O)N[C@@H](Cc1ccccc1)C(=O)N[C@@H](Cc1cnc[nH]1)C(=O)N[C@H](C(=O)N[C@@H](C)C(N)=O)[C@@H](C)O` (Ac-FHTA-NH2), the Kd (protein: DNA REPAIR AND RECOMBINATION PROTEIN RADA, PDB entry 4b3b) is 250 µM (active).
Regarding `CC(C)[C@H](N)C(=O)N[C@@H](CCC(=O)O)C(=O)N[C@@H](CCC(N)=O)C(=O)N[C@@H](Cc1cnc[nH]1)C(=O)N[C@@H](Cc1cnc[nH]1)C(=O)N[C@@H](CCCNC(N)N)C(=O)N[C@@H](CCCNC(N)N)C(=O)N[C@H](C(=O)N[C@@H](CC(=O)O)C(=O)N[C@@H](CC(N)=O)C(=O)N[C@@H](CC(=O)O)C(=O)O)[C@@H](C)O` (H-VEQHH[Orn(CH(NH2)2)][Orn(CH(NH2)2)]TDND-OH), the Kd (protein: 13F6-1-2 Fab fragment heavy chain, PDB entry 2qhr) was 0.041 µM (active).
Consider `CC[C@H](C)[C@H](NC(=O)[C@H](CCC(=O)O)NC(=O)[C@H](Cc1cnc[nH]1)NC(=O)[C@@H](NC(=O)[C@@H](NC(=O)[C@H](CO)NC(C)=O)[C@@H](C)O)C(C)C)C(=O)N[C@@H](CC(C)C)C(=O)N[C@@H](CO)C(=O)N[C@@H](CCCCN)C(=O)N[C@@H](CC(C)C)C(=O)N[C@@H](CO)C(=O)O` (Ac-STVHEILSKLS-OH), for which the Kd (protein: S100A10, PDB entry 1bt6) was 2 µM (active).
For the compound `CC(=O)N[C@@H](CO)C(=O)N[C@@H](Cc1cnc[nH]1)C(=O)N[C@H](C(=O)N[C@@H](C)C(=O)N[C@H](C(=O)N[C@@H](CCC(=O)O)C(=O)N[C@@H](CC(N)=O)C(=O)N[C@@H](C)C(=O)N[C@@H](CC(C)C)C(=O)O)C(C)C)C(C)C`, for the setting “protein: HLA class I histocompatibility antigen, B-39 alpha chain, PDB entry 4o2c”, the Kd is 0.01 µM (active).
Regarding `CC(=O)NCC(=O)N[C@@H](CO)C(=O)N[C@@H](C)C(=O)N[C@@H](CCCNC(N)N)C(=O)N[C@@H](C)C(=O)N[C@@H](CCC(=O)O)C(=O)N[C@H](C(=O)N[C@@H](Cc1cnc[nH]1)C(=O)N[C@@H](CC(C)C)C(=O)O)C(C)C` (Ac-GSA[Orn(CH(NH2)2)]AEVHL-OH), the Kd (protein: WD repeat-containing protein 5, PDB entry 3eg6) is 1.7 µM (active).
Regarding `CC(C)[C@H](NC(=O)[C@H](CCC(=O)O)NC(=O)[C@H](C)NC(=O)[C@H](CCCNC(N)N)NC(=O)[C@H](C)N)C(=O)N[C@@H](Cc1cnc[nH]1)C(=O)O` (H-A[Orn(CH(NH2)2)]AEVH-OH), for the setting “protein: WD repeat-containing protein 5, PDB entry 3emh”, the Kd is 0.14 µM (active).
